{
  "source": "PubChem BioAssay AID1578",
  "about": "(Sanford-Burnham Center for Chemical Genomics, 2009)",
  "note": "Hit rate of the full screen: of about 290,000 compounds, about 3,000 (1%) were called active. What follows is part of a selection rich in actives, with near analogues and random picks from the rest. A number with no mark means an inactive call. No stated cut-off is given here; in the data, active means inhibition mostly above about 36% (no sharp cut-off); inactive means mostly below about 34%.",
  "data": [
    {"experiment": "NOD1 signaling inhibitors, primary screen, cell-based, luminescence, uHTS (AID 1578);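 further: HEK-293T reporter cells stimulated with the NOD1 agonist gamma-tri-DAP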", "settings": "NOD1-driven NF-kB luciferase reporter cells, at 4 µM, active compounds read high", "values": [
      {"compound": "Cc1c(C(=O)N2CCN(c3ccccn3)CC2)sc2ncnc(N3CCOCC3)c12", "inhibition": "-12.5%"},
      {"compound": "c1ccc(CNc2ncnc3sccc23)cc1", "inhibition": "31.8%"},
      {"compound": "COc1ccc(-c2nc(C)ncc2-c2ccc(Cl)cc2)c(O)c1", "inhibition": "5.6%"},
      {"compound": "Cc1nc2ccccc2nc1CSc1nnc(N)s1", "inhibition": "-18%"},
      {"compound": "O=S(=O)(c1cnc(Cl)c(Cl)c1)N1CCN(c2ncccn2)CC1", "inhibition": "-5.2%"},
      {"compound": "O=S(=O)(CC(CN1CCCCC1)N1CCCCC1)c1ccc2ccccc2c1", "note": "(stereo not drawn)", "inhibition": "-6.3%"},
      {"compound": "COC(=O)C1(CCSC)NC(c2ccco2)C2C(=O)N(C)C(=O)C21", "note": "(stereo not drawn)", "inhibition": "-7.2%"},
      {"compound": "CCOc1ccc2c(c1)OC(c1ccc(C)cc1)(C(F)(F)F)NC2=O", "note": "(stereo not drawn)", "inhibition": "101% (active)"},
      {"compound": "COc1ccc(S(=O)(=O)NNC(=O)C2CC(c3cccnc3)=NO2)cc1", "note": "(stereo not drawn)", "inhibition": "-24.9%"},
      {"compound": "CCOC(=O)c1c(C)nc2sc(C(N)=O)c(N)c2c1-c1ccccc1", "inhibition": "31%"},
      {"compound": "COCCCNC(=S)Nc1ccccc1C", "inhibition": "-13.2%"},
      {"compound": "COc1ccc(C)cc1N=Nc1ccc(O)c2ncccc12", "inhibition": "-31.6%"},
      {"compound": "N#CCCn1cc(/C=C/C(=O)O)c(-c2ccc(F)cc2)n1", "inhibition": "-31.6%"},
      {"compound": "NS(=O)(=O)c1cc(C(=O)N2CCNC(=O)C2)ccc1Cl", "inhibition": "70.4% (active)"},
      {"compound": "CC(=O)c1c(C)[nH]c(C(=O)Nc2nc(C)cs2)c1C", "inhibition": "12.4%"},
      {"compound": "NC(=O)COC(=O)C1CSC2(c3ccc(F)cc3)CCC(=O)N12", "note": "(stereo not drawn)", "inhibition": "-7.5%"},
      {"compound": "CC(C)N1CCC(N2CCN(Cc3nc4ccccc4s3)CC2CCO)CC1", "note": "(stereo not drawn)", "inhibition": "-1.8%"},
      {"compound": "CCCC(C)NC(=O)/C=C/c1cccc([N+](=O)[O-])c1", "note": "(stereo not drawn)", "inhibition": "-26.2%"},
      {"compound": "C=CCc1cccc(/C=N/NC(=O)C(=O)Nc2ccc(C)cc2)c1O", "inhibition": "-24.6%"},
      {"compound": "COc1cc2cc(CN(Cc3cccnc3)C(=O)Nc3ccccc3F)c(=O)[nH]c2cc1OC", "inhibition": "-29.7%"},
      {"compound": "COc1ccc(/C=C/c2cc(C(F)(F)F)[nH]c(=O)n2)cc1OC", "inhibition": "44.3%"},
      {"compound": "COCCNC(=S)N1CCOCC1", "inhibition": "-13.4%"},
      {"compound": "Cc1ccc(C2C(/C=C3/SC(=S)NC3=O)=C(c3cccs3)Oc3ccccc32)cc1", "note": "(stereo not drawn)", "inhibition": "88% (active)"},
      {"compound": "CC1Cc2ccccc2N1C(=O)CSc1nnc2c(n1)[nH]c1ccc(F)cc12", "note": "(stereo not drawn)", "inhibition": "48.5% (active)"},
      {"compound": "O=C(Nc1ccc(S(=O)(=O)N2CCCCCC2)cc1)c1ccc(Br)o1", "inhibition": "26.1%"},
      {"compound": "Cc1[nH]n(-c2ccccc2)c(=O)c1/C=N/N1C(=O)c2cccc3cccc(c23)C1=O", "inhibition": "-49.6%"},
      {"compound": "Cc1noc(C)c1C(=O)N1CCCC(N2CCN(c3cccc(C(F)(F)F)c3)CC2)C1", "note": "(stereo not drawn)", "inhibition": "-31.8%"},
      {"compound": "COc1ccc(/C=C/c2ccc3cccc(O)c3n2)c(OC)c1OC", "inhibition": "16.5%"},
      {"compound": "CC(C)C(=O)Nc1ccc(NC(=O)c2ccccc2Cl)nc1", "inhibition": "-13.2%"},
      {"compound": "COc1ccc(S(=O)(=O)N(C)c2ccc(C(=O)Nc3c(C)n(C)n(-c4ccccc4)c3=O)cc2)cc1", "inhibition": "-31.9%"},
      {"compound": "CCOC(=O)NNC(=O)CCn1c2c(c3ccccc31)CCCC2", "inhibition": "55.3% (active)"},
      {"compound": "Cc1cc(C)cc(NC(=O)c2ccc(CSc3nnnn3C)cc2)c1", "inhibition": "-44.7%"},
      {"compound": "Cc1ccc(NC(=O)CN(C)C(=O)/C=C/c2cccc(F)c2)cc1", "inhibition": "-1.6%"},
      {"compound": "CCOC(=O)c1cc2c(nc1N)CCCC2", "inhibition": "1.3%"},
      {"compound": "COc1cccc(OC)c1Nc1nc(C)nc2c1nnn2Cc1ccccc1Cl", "inhibition": "-33.1%"},
      {"compound": "CCC(=O)N1c2ccc(S(=O)(=O)N3CCN(c4ccccc4Cl)CC3)cc2CC1C", "note": "(stereo not drawn)", "inhibition": "8.1%"},
      {"compound": "NC(=S)N/N=C/c1ccc(C(F)(F)F)cc1", "inhibition": "-16%"},
      {"compound": "CCOc1ccc(/C=C/C(=O)C(C(N)=O)=C2SCCS2)cc1", "inhibition": "8.8%"},
      {"compound": "O=c1c[n+]([O-])c2ccccc2n1OCc1ccccn1", "inhibition": "0.2%"},
      {"compound": "O=C(COc1ccc2ccc(=O)oc2c1)Nc1ccc(CCO)cc1", "inhibition": "-6%"},
      {"compound": "COc1ccc(C(c2nnnn2C(C)C)N2CCN(C(=O)c3ccco3)CC2)cc1", "note": "(stereo not drawn)", "inhibition": "10.7%"},
      {"compound": "COc1cc2c(cc1OC)C(c1ccccc1)N(C(=O)c1ccco1)CC2", "note": "(stereo not drawn)", "inhibition": "3.6%"},
      {"compound": "N#C/C(=C\\c1ccc2c(c1)OCCO2)C(=O)Nc1ccc(C(=O)O)cc1", "inhibition": "1.3%"},
      {"compound": "CCN(CC)CCNC1=CC(=O)OC12CCCCC2", "inhibition": "-19.3%"},
      {"compound": "N#Cc1cc(NCC2CCCO2)c([N+](=O)[O-])cc1C#N", "note": "(stereo not drawn)", "inhibition": "-23.8%"},
      {"compound": "C=CCNC(=O)c1ccc2c(=O)n(CCCN3CCCC3=O)c(=S)[nH]c2c1", "inhibition": "-17.5%"},
      {"compound": "CCOC(=O)c1ccccc1NC(=O)c1cn(-c2ccc(OC)cc2)c(=O)c2ccccc12", "inhibition": "73.4% (active)"},
      {"compound": "CCN1CCN(Cc2ccc(C(=O)Nc3ccc(C)c(NCc4cnc(NC(=O)OC)cn4)c3)cc2C(F)(F)F)CC1", "inhibition": "-2.2%"},
      {"compound": "Cc1c(CCC(=O)O)c(=O)n2c([nH]c3ccccc32)c1C#N", "inhibition": "0.9%"},
      {"compound": "COc1ccc(-c2ccc3ccccc3n2)cc1", "inhibition": "-47%"},
      {"compound": "CC(C)C1CC(c2ccccc2)(C(CN)CO)CCO1", "note": "(stereo not drawn)", "inhibition": "-22.3%"},
      {"compound": "Cc1cnc(NC(=O)c2c(-c3ccccc3)noc2C)s1", "inhibition": "2.4%"},
      {"compound": "CC(C)c1cccc(C(C)C)c1NC(=O)CN1CCCC1", "inhibition": "-21.2%"},
      {"compound": "O=C(CSc1nnc(NC(=O)C2CC2)s1)NCc1ccc(F)cc1", "inhibition": "-10%"},
      {"compound": "Nc1nccnc1C(=O)OCC(=O)NNC(=O)c1ccccc1", "inhibition": "-27.6%"},
      {"compound": "Cc1ccc(S(=O)(=O)N2c3ccccc3OCC2c2ccccc2)cc1", "note": "(stereo not drawn)", "inhibition": "-19.1%"},
      {"compound": "CCNC(=S)N1CCN(c2ccc([N+](=O)[O-])cc2)CC1", "inhibition": "16%"},
      {"compound": "COc1ccc(OC)c(/C=N\\NC(=O)c2ccc(-c3ccccc3)cc2)c1", "inhibition": "-32%"},
      {"compound": "Cc1ccccc1C1c2[nH]c3ccccc3c2CCN1CCCn1cccn1", "note": "(stereo not drawn)", "inhibition": "53.6% (active)"},
      {"compound": "O=C(Cc1ccccc1)NNC(=O)Nc1ccccc1", "inhibition": "-23.5%"},
      {"compound": "CCOc1ccc2nc(SCC(=O)c3ccccc3)sc2c1", "inhibition": "-38.9%"},
      {"compound": "CNC(=O)c1c(NC(=O)c2cccc(C)c2)sc2c1CCC2", "inhibition": "109% (active)"},
      {"compound": "COC(=O)c1cc(-c2ccc(F)cc2)n(-c2ccccc2)n1", "inhibition": "-3.9%"},
      {"compound": "Cc1ccc(-c2ccc(/C=C(\\C#N)C(N)=S)n2C)cc1", "inhibition": "-19.8%"},
      {"compound": "CCC(C)Sc1nc(O)c(Cc2ccccc2)c(=O)[nH]1", "note": "(stereo not drawn)", "inhibition": "6.4%"},
      {"compound": "O=C(Nc1ccc(Cl)cc1)Nc1cc([N+](=O)[O-])ccc1F", "inhibition": "30.3%"},
      {"compound": "O=C(Cc1ccc(Cl)cc1)Nc1ccccc1Sc1ccccc1", "inhibition": "-16.9%"},
      {"compound": "COc1cc(/C=C2\\C(=O)NN(c3ccccc3)C2=O)cc([N+](=O)[O-])c1O", "inhibition": "-38.3%"},
      {"compound": "CCOC(=O)C(c1ccccc1)C(Nc1ccc(F)cc1)c1ccccn1", "note": "(stereo not drawn)", "inhibition": "-2%"},
      {"compound": "c1ccc(COn2nnc3ccccc32)c(COn2nnc3ccccc32)c1", "inhibition": "-7.5%"},
      {"compound": "Cc1ccc(S(=O)(=O)CC(=O)Nc2cc(C)on2)cc1", "inhibition": "24.4%"},
      {"compound": "CCCCCCC1CC(=O)NC(=O)N1", "note": "(stereo not drawn)", "inhibition": "45.3% (active)"},
      {"compound": "Cc1cccc(Nc2nc(N)nc(CN3CCC(C)CC3)n2)c1C", "inhibition": "-38.2%"},
      {"compound": "COc1ccc(OC/C(O)=C(\\C#N)c2nc3ccccc3[nH]2)cc1", "inhibition": "-23.4%"},
      {"compound": "Cc1cccc(C)c1NC(=O)NC1(C(=O)N2CCN3CCCC3C2)CCCCC1", "note": "(stereo not drawn)", "inhibition": "-19.2%"},
      {"compound": "COc1ccc(-c2coc3c(C)c4oc(=O)c(CCC(=O)O)c(C)c4cc23)cc1", "inhibition": "10.4%"},
      {"compound": "CC(=O)Oc1cc(OC(C)=O)c2c(C)cc(=O)oc2c1", "inhibition": "13.6%"},
      {"compound": "Cc1ccc(NC(=S)NNC(=O)c2c(Cl)c(C)nn2C)cc1", "inhibition": "0%"},
      {"compound": "OCCN1CCN(CC(O)COC(c2ccc(F)cc2)c2ccc(F)cc2)CC1", "note": "(stereo not drawn)", "inhibition": "-11.1%"},
      {"compound": "Nn1cnnc1N/N=C/c1cc(Br)cc(Br)c1O", "inhibition": "82.4% (active)"},
      {"compound": "Cc1ccc(NCc2cccnc2)c(Br)c1", "inhibition": "-14.3%"},
      {"compound": "Cc1cc(C(=O)COc2ccc3ccc(=O)oc3c2)c(C)n1Cc1cccs1", "inhibition": "22.1%"},
      {"compound": "O=C1OCCC1Sc1nnc(-c2ccccc2)o1", "note": "(stereo not drawn)", "inhibition": "0.8%"},
      {"compound": "COc1ccc(CN2CCSc3sccc3C2=O)cc1", "inhibition": "-4.1%"},
      {"compound": "CCOCCCNC(=S)N1CCN(Cc2ccco2)CC1", "inhibition": "57.4% (active)"},
      {"compound": "NNC(=O)c1cc(Cl)ccc1Cl", "inhibition": "-38.8%"},
      {"compound": "Cc1c(C#N)c(NC(=O)C(C)C)n(Cc2ccccc2)c1C", "inhibition": "-2.8%"},
      {"compound": "COc1ccc(-n2c(Cc3cccn3C)nnc2SCC(=O)Nc2ccccc2C)cc1", "inhibition": "57% (active)"},
      {"compound": "Cc1nc(-c2ccccc2)sc1C1(C)CC(c2c(Cl)cccc2Cl)=NO1", "note": "(stereo not drawn)", "inhibition": "10.1%"},
      {"compound": "CC(C)C1Cc2c(sc3c2c(=O)n(Cc2ccccc2)c2nncn32)CO1", "note": "(stereo not drawn)", "inhibition": "12.9%"},
      {"compound": "COc1cc(C(=O)NS(=O)(=O)c2ccccc2C)ccc1Cc1cn(C)c2ccc(NC(=O)OC3CCCC3)cc12", "inhibition": "39.2% (active)"},
      {"compound": "Cc1ccc(OCCNC(=O)c2ccc3c(c2)OCO3)cc1", "inhibition": "-63.7%"},
      {"compound": "CCc1cc(=O)oc2cc(OC(C)=O)cc(OC(C)=O)c12", "inhibition": "41.8% (active)"},
      {"compound": "CC1CCN(S(=O)(=O)c2ccc3c(c2)NC(=O)CS3)CC1", "inhibition": "-43.2%"},
      {"compound": "O=C(Nc1nc(-c2ccc(-c3ccccc3)cc2)cs1)c1cc([N+](=O)[O-])ccc1N1CCOCC1", "inhibition": "-31.8%"},
      {"compound": "CCOc1ncccc1C(=O)Nc1cccc(-c2nnc3n2CCCCC3)c1", "inhibition": "-22.1%"},
      {"compound": "CCOC(=O)CN(c1ccccc1C)S(=O)(=O)c1ccc(Cl)cc1", "inhibition": "21.3%"},
      {"compound": "CCOC(=O)CNC(=O)CSc1nnc(NC(=O)c2ccc(C)cc2)s1", "inhibition": "44.8% (active)"}
    ]}
  ]
}
